The campaign covered roughly 52,000 compounds. About 4,300 (8.3%) were called active. Cut-off read from the data, not from the text of the source: active = survival mostly below about 52% (no sharp cut-off); inactive = mostly above about 56%. This excerpt belongs to a sample that is enriched for actives.

This experiment has as its system DeltatarO mutant. The experiment can be described thus: S. aureus survival, RN4220 and DeltatarO strains – OD600, teichoic acid synthesis inhibitors, primary screen (AID 463173). Particulars: S. aureus RN4220 wild type/DeltatarO growth, OD600, 18 h, hits give low values, screened at 18.75 µg/mL (by protocol).
`COc1ccc(CCNC(=O)Cn2c(=O)nc(-c3ccccc3)c3cc(Cl)ccc32)cc1OC`: the survival was 94% (inactive).
The value for `Cc1nn(-c2ccc(F)cc2)c(-n2cccc2)c1C(=O)NCCCN1CCN(c2cccc(Cl)c2)CC1` was 94% (inactive).
For `CCCCN(CC)C(=O)CSc1nc2n[nH]c(C)c2c(=N)n1-c1cccc(C)c1`, the survival was 88% (inactive).
The figure for `CC1CCC(NC(=O)CCc2cn(Cc3ccccc3Cl)c3ccccc23)CC1` (stereo unspecified) is 51% (active); for `CCCCCOC(=O)CSc1nc2sc3c(c2c(=O)n1Cc1ccccc1)CC(C)(CC)OC3` (stereo unspecified) it is 46% (active).
The figure for `CCN1CCN(c2cc(C)c3cc(NC(=O)c4cc(OC)c(OC)c(OC)c4)ccc3n2)CC1` is 78% (inactive); for `CCOC(=O)c1cc(-c2ccc(OC)cc2)n(CCC(=O)Nc2cccc(C)c2C)c1C` it is 93% (inactive).
`CCN(CC)S(=O)(=O)c1ccc(-n2cnnn2)c(C)c1`: the survival was 111% (inactive).
On to `Cc1cccc(CN2C(=O)c3ccccc3Sc3ccc(C(=O)NCc4ccco4)cc32)c1`, for which the survival is 102% (inactive).
The value for `Cc1ccc(Cn2c(C)c(CNCc3ccc(OC(C)C)cc3)c(C(=O)O)c2C)cc1` was 121% (inactive).
The value for `Cc1oc2ncn(C)c(=O)c2c1C(=O)N1CCN(c2ccc(Cl)cc2)CC1` was 61% (inactive).
The figure for `O=C(O)c1cccc(NC2SC(=O)N(c3ccccc3)C2=O)c1` (stereo unspecified) is 107% (inactive); for `CN(C)c1ccc(/C=C/c2noc(-c3ccccc3O)n2)cc1` it is 86% (inactive); for `CCc1ccc(N(CC(=O)NCC2CCCO2)S(C)(=O)=O)cc1` (stereo unspecified) it is 66% (active).
`COc1ccc(Cl)c(Cn2c(NCCN)nc3c2c(=O)n(C)c(=O)n3C)c1`: the survival is 56% (active).
The value for `Cc1ccccc1C(=O)OCc1cc(=O)n2nc(C(C)C)sc2n1` was 81% (inactive).
As to `COc1ccc(CNS(=O)(=O)c2cnc(N)nc2)cc1`, the survival was -2% (active).
On to `CC(C)Cn1c(N2CCN(C(=O)Nc3ccc(Cl)cc3)CC2)nc2ccccc21`, for which the survival was 102% (inactive).
The figure for `Cc1ccc(S(=O)(=O)Cn2nnnc2CN(Cc2ccco2)Cc2cccs2)cc1` is 61% (inactive).
The figure for `COc1ccccc1CNC(=O)CCn1c(=O)c2ccccc2n(CC(=O)Nc2ccc(C)cc2C)c1=O` is 86% (inactive).
The figure for `O=C(Cc1csc2ccccc12)NCc1cccc(Br)c1` is 84% (inactive).
For the compound `COc1ccccc1C(=O)Nc1ccc(C(=O)OCc2cc(=O)n3c4c(sc3n2)CCCC4)cc1`, the survival is 37% (active).
The value for `CC(=O)c1ccc(N2CCN(C(=O)C3CCN(S(=O)(=O)c4cccc5nonc45)CC3)CC2)cc1` was 79% (inactive).
The value for `Cc1oc(-c2ccccc2F)nc1CS(=O)(=O)CC(=O)N1CCN(c2cccc(C(F)(F)F)c2)CC1` was 78% (inactive); that for `COc1ccc(-c2cnnn2-c2ccc(NC(=O)c3ccc(S(=O)(=O)N(C)C)cc3)cc2)cc1` was 81% (inactive).
The figure for `CC(=O)c1cccc(NC(=O)c2nc(-c3ccccc3)n(-c3cccc(Cl)c3)n2)c1` is 68% (inactive).
With `Cc1cc(C)c(Cn2c3ccccc3c3cnn(CC(=O)NCCc4ccccc4)c(=O)c32)c(C)c1`, the survival is 133% (inactive).
The figure for `CCc1ccc(-c2cn3c(n2)sc2cc(C(=O)NCC(C)c4ccccc4)ccc23)cc1` (stereo unspecified) is 69% (inactive); for `COc1cc(C2C(C(=O)Nc3ccccc3C)=C(C)Nc3ncnn32)ccc1OCC(N)=O` (stereo unspecified) it is 82% (inactive).
The value for `Cc1ccc(C(=O)CSc2nnc(CSc3nc(C)cc(C)n3)n2C)cc1` was 88% (inactive); that for `Cc1cc(C)cc(NC(=O)Cn2c(C)cc(C)c(C#N)c2=O)c1` was 89% (inactive); that for `O=S(=O)(NCC(c1cccs1)S(=O)(=O)c1ccccc1)c1ccc(F)cc1` (stereo unspecified) was 46% (active).
For `CCC(=O)Nc1ccc2nc(SCc3ccc(C)cc3)sc2c1`, the survival was 84% (inactive).
As for `COc1ccc(NC(=O)CSc2c3c(nc4ccccc24)CCC3)c(OC)c1`, the survival was 110% (inactive).
The figure for `Cc1cccc(N2CCN(C(=O)C3CCCN(S(=O)(=O)c4ccc5c(c4)oc(=O)n5C)C3)CC2)c1C` (stereo unspecified) is 84% (inactive); for `CCc1ccc(CNC(=O)CCCN2C(=O)CCn3nc(-c4cccn4C)cc32)cc1` it is 72% (inactive).
The value for `Cc1ccc(OCCCn2c(C3CC(=O)N(c4cccc(Cl)c4)C3)nc3ccccc32)c(C)c1` (stereo unspecified) was 76% (inactive); that for `COc1ccc(OC)c(CNC(=O)c2c(C)oc3ncn(CC(C)C)c(=O)c23)c1` was 89% (inactive); that for `O=S(=O)(c1ccc(-c2cc(C(F)(F)F)on2)s1)N1CCN(c2ccccc2)CC1` was 75% (inactive).
The figure for `COC(=O)c1cc2occc2n1Cc1cccc(C)c1` is -6% (active); for `CC(=O)c1ccc(NC(=O)/C=C/c2ccc(C)o2)cc1` it is 48% (inactive); for `CCc1nc2nc(C)c(NS(=O)(=O)c3ccc(F)c(C)c3)c(=O)n2[nH]1` it is 123% (inactive).
On to `CCCN1C(=O)C(Cc2nc3ccccc3c(=O)n2CC)c2ccccc21` (stereo unspecified), for which the survival is 84% (inactive).
The figure for `COc1ccc(CCN2C(=O)CN=C2Nc2ccc(F)cc2)cc1OC` is 78% (inactive); for `Cc1cccc(N(CC(=O)NCCSc2ccc(Cl)cc2)S(C)(=O)=O)c1C` it is 38% (active); for `COc1ccccc1N1CCN(C(=O)c2cnn(-c3ccc(F)cc3F)c2C2CCNCC2)CC1` it is 32% (active).
As for `CC(C)(C)OC(=O)N1CCC(c2c(C(=O)NCc3ccco3)cnn2-c2ccc(F)cc2)CC1`, the survival is 88% (inactive).
The figure for `COc1ccc(Nc2c(-c3ccc(C)o3)nc3cc(C)ccn23)cc1` is 75% (inactive).
The value for `O=c1c2cccnc2n(Cc2cccc(F)c2)c(=O)n1Cc1ccccc1Cl` was 91% (inactive); that for `Cc1ccc(Cl)cc1NC(=O)c1sc2nc(C)c(C)c(C)c2c1N` was 75% (inactive).
The figure for `Cc1ccc(-c2nnn3c2nc(NCC(C)c2ccccc2)c2ccccc23)cc1` (stereo unspecified) is 91% (inactive); for `O=C(O)c1ccc(NC(=O)c2cn(-c3ccccc3)nc2-c2ccc(Br)cc2)cc1` it is 24% (active).
As for `Cc1nc2c(-c3ccccc3)c(C)nn2c(C)c1CCC(=O)NCc1ccc(F)cc1`, the survival was 94% (inactive).
In the case of `Cc1ccc(S(=O)(=O)N2CCCc3cc(NS(=O)(=O)c4ccc(C)c(C)c4)ccc32)cc1`, the survival was 67% (inactive).
As for `COc1cccc(-c2ccc(-c3noc(-c4ccccc4Br)n3)c(OC)n2)c1`, the survival was 37% (inactive).
On to `O=c1oc2cc(O)ccc2cc1-c1nc(-c2ccc(Cl)c(Cl)c2)cs1`, for which the survival is 101% (inactive).
The value for `O=C(Nc1cc2c(cc1C(=O)c1ccccc1Br)OCCO2)c1ccccc1` was 68% (inactive).
The figure for `Cc1ccc(Cl)cc1Nc1nc2ccccc2c2nncn12` is 104% (inactive); for `Cc1nc(-c2ccccc2)sc1-c1ccc(SCC(=O)Nc2ccccc2)nn1` it is 24% (inactive).
The figure for `Cc1nc(CC(=O)Nc2ccc(C(N)=O)cc2)cs1` is 49% (inactive); for `O=C(Cn1nnc(-c2cccc(C(F)(F)F)c2)n1)NCc1ccc(F)cc1` it is 77% (inactive).
`O=C1C2CCCC1C(c1ccc3c(c1)OCO3)NC2c1ccc2c(c1)OCO2` (stereo unspecified): the survival was 58% (inactive).
In the case of `COc1ccc2c(c1)-c1nc(NC(=O)c3ccccc3F)sc1CC2`, the survival is 2% (active).
The figure for `CCN(CC)C(=O)c1sc2c(c1C)c(=O)n(-c1ccccc1)c(=O)n2Cc1cc(=O)n2ccccc2n1` is 47% (active).
The value for `O=S(=O)(Nc1ccc(-c2ccc(N3CCCCC3)nn2)cc1)c1ccc(OC(F)(F)F)cc1` was 82% (inactive).
Turning to `Cc1cc(-c2nc3ncccc3o2)ccc1NC(=O)c1ccccc1Br`, the survival was 27% (active).

Values taken from PubChem BioAssay AID463173 (ICCB-Longwood Screening Facility, Harvard Medical School, 2010).
